Assay results taken from PubChem BioAssay (NCI).
“And” between values parts separate entries of the source, which are not always exact repeats. Equal entries are not always repeated. This is part of a sample that, as a whole, favours compounds with a hit. Of some 79,000 tested, about 15% had one in any assay. The source made the active and inactive calls. Cut-off read from the data, not from the text of the source: active = growth inhibition above about 70%; inactive = the rest.

Experiments:
[1] = NCI Yeast Anticancer Drug Screen. Data for the rad50 strain (AID 155);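 note: 0% = growth of vehicle-only cultures of the same strain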; details: S. cerevisiae rad50 strain growth inhibition; at 50.0 µM; stronger effect = higher value
In short: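 Growth of the mutant yeast was measured after compound exposure and referenced to vehicle-treated cultures.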

[2] = NCI Yeast Anticancer Drug Screen. Data for the mec2-1 strain (AID 157); details: S. cerevisiae mec2-1 strain, at 50.0 µM, stronger effect = higher value
In short: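 Each compound was tested on mec2-1 yeast, a strain altered in DNA damage repair or cell cycle control. Growth inhibition is reported relative to vehicle.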

[3] = NCI Yeast Anticancer Drug Screen. Data for the sgs1 mgt1 strain (AID 161);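 note: 0% = growth of cultures given vehicle only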; details: S. cerevisiae sgs1 mgt1 strain, at 50.0 µM, stronger effect = higher value
In short: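 Test agents were incubated with a DNA-repair-mutant yeast strain. Growth was then read and compared against vehicle-treated controls.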

[4] = NCI Yeast Anticancer Drug Screen. Data for the cln2 rad14 strain (AID 165);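 note: 0% = growth equal to vehicle treated cultures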; details: S. cerevisiae cln2 rad14 strain, at 50.0 µM, stronger effect = higher value
In short: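 Test compounds were added to cln2 rad14 yeast cultures; inhibition of growth was then determined by comparison with vehicle treatment.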

[5] = NCI Yeast Anticancer Drug Screen. Data for the bub3 strain (AID 167); details: S. cerevisiae bub3 mutant strain, at 50.0 µM, stronger effect = higher value
In short: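 Whole-cell yeast assay. The mutant strain was incubated with compounds, and growth inhibition was determined by comparison with vehicle-treated cells.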

[6] = NCI Yeast Anticancer Drug Screen. Data for the mlh1 rad18 strain (AID 175); details: S. cerevisiae mlh1 rad18 strain growth inhibition; at 50.0 µM; stronger effect = higher value
In short: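 Inhibition values reflect reduced growth of mutant yeast versus vehicle-treated controls following compound exposure; the mutations affect DNA damage repair.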

Measured: growth inhibition

COc1ccc2nc3cc(Cl)ccc3c(NCCCSCCCl)c2n1
active: [1] 95.4% | [2] 80% | [3] 94.3% | [4] 78.4% | [5] 71.3% | [6] 92.2%

C1CC2OC2CC1C1CO1 (stereo not drawn)
inactive: [1] -0.4% | [2] -3% | [3] 4.7% | [4] -8.4% | [5] -17.1% | [6] -17.9%

CCOP(O)(=S)OCC.[Yb]
inactive: [1] 22.4% | [2] -2.45% | [3] -1.1% | [4] -22.7% | [5] -1.35% | [6] -7.4%

O=C(O)[C@@H](Cl)[C@@H](Cl)C(=O)O
inactive: [1] 30.7% | [2] -11.4% | [3] 22.9% | [4] 6.7% | [5] 9.55% | [6] 17.9%

[N-]=[N+]=NC1(C(=O)O)CCCC1
inactive: [1] 0.95% | [2] -6.85% | [3] -15.4% | [4] -14.2% | [5] -5.75% | [6] -34.8%

Cc1cc2[nH]c3c(C#N)c(OC(=O)N(C)C)c(C)c(=O)n3c2cc1C
inactive: [1] 37.3% | [2] 22.3% | [3] 31.6% | [4] 17.1% | [5] 27.9% | [6] 39%

C[CH2][Pb]([CH2]C)([CH2]C)[O]C(=O)c1ccccc1
inactive: [1] -0.3% | [2] 1.6% | [3] 10.2% | [4] -3.35% | [5] 1.35% | [6] 5.35%

CC(C)CCC(=O)O[C@H]1CC[C@@]2(C)C(=CC[C@@H]3[C@@H]2CC[C@]2(C)C(=O)CC[C@@H]32)C1
inactive: [1] 26.2% | [2] 8.4% | [3] 11.4% | [4] 17.1% | [5] 1.95% | [6] 23.3%

O=P(N1CCOCC1)(N1CC1)N1CC1
inactive: [1] 15.4% | [2] -7.35% | [3] -0.15% | [4] 13.7% | [5] 9% | [6] 34.7%

CC(C)(C)[Si](C)(C)OC(=O)CCCc1ccc(N(CCCl)CCCl)cc1
inactive: [1] 12.1% | [2] -9.9% | [3] -10.2% | [4] 9.4% | [5] -21.7% | [6] -47.1%

O=C(Nc1ccccc1Cl)OCC(Cl)(Cl)Cl
inactive: [1] -15.3% | [2] 2% | [3] 16.1% | [4] -19.9% | [5] 19.8% | [6] -11.2%

CC[n+]1c(/C=C/c2ccc(N(CCCl)CCCl)cc2)ccc2cc(NC(=O)/C=C/c3ccccc3)ccc21
active: [1] 82.1% | [2] 86.5% | [3] 87.7% | [4] 85.5% | [5] 86.5% | [6] 82%

CCCCN1C(=O)C(=C/C=C/C=C2\Oc3ccccc3N2CCCS(=O)(=O)O)C(=O)N(CCCC)C1=S
inactive: [1] 18% | [2] 2.9% | [3] 3.75% | [4] 15.7% | [5] -3.9% | [6] 27%

Cc1ccc2c(O)c3c(cc2c1)C(=O)c1c2c(cc(O)c1C3=O)C1(C)OC(O2)C(O)C(N(C)C)C1O (stereo not drawn)
active: [1] 86.7% | [2] 87.9% | [3] 90.9% | [4] 87.7% | [5] 87.8% | [6] 85.5%

CCC12C=CCN3CCC4(c5ccc(OC)cc5N(C)C4C(O)(C(=O)OC)C1OC(C)=O)C32 (stereo not drawn) (tested in a mixture with another compound)
inactive: [1] 5.3% and 8.35% | [2] 5.4% and 17.2% | [3] -5.85% and 11.3% | [4] -10.7% and 2.25% | [5] -3.15% and 0.7% | [6] 25.4% and 22.1%

C[CH2][Sn]([CH2]C)([CH2]C(=O)OC)[CH2]C(=O)OC
inactive: [1] 3.15% | [2] 14.7% | [3] 15.5% | [4] 11.7% | [5] 14.4% | [6] -9.9%

C1CCC(NC2CCCC2)C1
inactive: [1] 13.4% | [2] -0.5% | [3] 10.1% | [4] 11.7% | [5] -8.4% | [6] 5.45%

CCOP(=O)(OCC)C1CCC(=O)O1 (stereo not drawn)
inactive: [1] -14.2% | [2] -20.2% | [3] -14% | [4] 12.4% | [5] 10.6% | [6] 10.6%

CCCCCCOC(=O)c1ccccc1C(=O)OCCCCCC
inactive: [1] -13.2% | [2] -1.75% | [3] -27.9% | [4] -12.5% | [5] -45.2% | [6] -2.8%

CCC[CH2][Sn]([CH2]CCC)([CH2]CCC)[CH2]CC[N+](C)(CCO)CCO.CS(=O)(=O)[O-]
active: [1] 99.4% | [2] 99.2% | [3] 99.7% | [4] 99.3% | [5] 99.5% | [6] 99.2%

c1ccc(-c2ccc[n+](CCC[n+]3cccc(-c4ccccn4)c3)c2)nc1
inactive: [1] 2.9% | [2] 2.45% | [3] -15.2% | [4] -8.45% | [5] -5.75% | [6] 6.25%

CC([NH-])C[NH-].[Na+].[O]=[Co][O-] (stereo not drawn)
inactive: [1] 8.4% | [2] 11.9% | [3] 24.5% | [4] -21.6% | [5] -0.25% | [6] 10.3%

O=C(O)CC(=O)O.[Ti].[c-]1[c-][c-][cH-][c-]1.[c-]1[c-][c-][cH-][c-]1
inactive: [1] -12.4% | [2] -5.75% | [3] -6.8% | [4] -51.6% | [5] 0.2% | [6] -0.95%

ClCc1cccc2ccccc12
inactive: [1] -28.7% | [2] -4.7% | [3] -26.1% | [4] -6.05% | [5] -7.6% | [6] -39%

CCN1C(=O)C(=C/C=C/C=C2/N(C)c3ccccc3C2(C)C)C(=O)N(CC)C1=S
inactive: [1] -28.9% | [2] -8.25% | [3] -11.3% | [4] -32.5% | [5] 0.45% | [6] 0.35%

CC1=C(C#N)C2(CCN(C)CC2)C(C#N)=C(C)N1
inactive: [1] 13.3% | [2] 8.75% | [3] 3.05% | [4] -27.9% | [5] -3% | [6] -4.4%

N#CCc1ccc(Br)cc1
inactive: [1] 0.2% | [2] 0.8% | [3] 5.65% | [4] -16.9% | [5] -14.9% | [6] 5.8%

CN1CCN(C)C(N2CCOCC2)C(C)(C)C1 (stereo not drawn)
inactive: [1] 15.4% | [2] -4.2% | [3] -8.15% | [4] -9.45% | [5] 0.85% | [6] 2.85%

CC1(C)N=C(N)N=C(N)N1c1ccc(CCCCc2ccccc2S(=O)(=O)F)c(Cl)c1
active: [1] 99.5% | [2] 99.7% | [3] 99.7% | [4] 99.4% | [5] 99.5% | [6] 99.7%

Oc1c(Cl)cc(Cl)cc1C1N(Cc2ccc(N(CCCl)CCCl)cc2)CCCN1Cc1ccc(N(CCCl)CCCl)cc1
inactive: [1] 8.75% | [2] 17.2% | [3] 23.4% | [4] -3.25% | [5] 3.7% | [6] 41.5%

Cc1cccc(N2C(=O)C3C(C2=O)C2(Cl)C(Cl)=C(Cl)C3(Cl)C2(Cl)Cl)c1C (stereo not drawn)
inactive: [2] 48.6% | [3] 50.5% | [4] 57% | [5] 65.6% | [6] 56%
active: [1] 88.2%

CC1CN1c1nc(N2CC2C)nc(N2CC2C)n1 (stereo not drawn)
inactive: [1] -6.8% | [2] 13.6% | [3] -2.65% | [4] -1.85% | [5] -19.2% | [6] -11.1%

CCOP(=O)(OCC)C(C#N)OC(C)(C)C (stereo not drawn)
inactive: [1] 4.4% | [2] 20.4% | [3] 12.2% | [4] -0.25% | [5] 10.3% | [6] 2.35%

Nc1ccc(/C=C/C(=O)Nc2ccc(S(=O)(=O)F)cc2)cc1
inactive: [1] 22.4% | [3] 21.1% | [4] 40.1%
active: [2] 96.2% | [5] 99% | [6] 95.5%

O=c1cc[cH-]o1.[C-]#[O+].[C-]#[O+].[C-]#[O+].[C-]#[O+].[C-]#[O+].[C-]#[O+].[CH-]=O.[Co+2].[Co]
inactive: [1] -14.5% and -3.2% | [2] -4.15% and 4.75% | [3] 0.5% and -6.75% | [4] -10.5% and 6.25% | [5] -8.4% and 21.8% | [6] 9.6% and 4.05%

COC(=O)N/N=C(\C)C(CN(C)C)C(c1ccccc1)c1c(O)c2ccccc2oc1=O (stereo not drawn)
inactive: [1] 35.4% | [2] 28.9% | [3] 47% | [4] 34.6% | [5] 49.4% | [6] 34.1%

CCN(CC)CCN1CC2CCCCC2C1 (stereo not drawn)
inactive: [1] 4.25% | [2] 0.35% | [3] 1% | [4] 5.45% | [5] 11.6% | [6] 3%

Cc1ccc(NC(=O)C(Cl)(Cl)Cl)cc1Cl
inactive: [1] 1.8% | [2] 20.6% | [3] 16.4% | [4] -5.2% | [5] 25.2% | [6] 14.8%
